Results: PubChem BioAssay (Tox21)
Values joined by “and” are separate entries in the source; they are usually repeats but may differ in a detail not shown here. Equal entries are not always repeated. Inconclusive results are not listed. Where a call stands in place of a potency, no number is given. A structure can be active in one record and inactive in another. Active and inactive are the calls of the source. Calls come from the whole dose curve; as a rule, active = well fitted curve in the direction sought with a large enough effect in the repeat runs; inconclusive = weak or mixed curves; inactive = no such curve, though single readings can be large; an effect the other way counts as inactive or inconclusive.

What was measured:
[1] = Caspase-3/7 induction in CHO-K1 cells by small molecules, qHTS cell viability counter screen (AID 1346979); note: nearly all actives have a fitted effect of over 35% in size; note: potency is the fitted concentration of half-maximal effect
How it was run: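 Cytotoxicity counter screen: CellTiter-Fluor added to compound-treated wild-type CHO-K1 cells at 16 h (37C, 5% CO2), fluorescence measured 1 h later; same wells as caspase-3/7 measurement.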

[2] = Caspase-3/7 induction in CHO-K1 cells by small molecules, qHTS assay (AID 1346980); note: nearly all actives have a fitted effect of over 15% in size; note: potency is the fitted concentration of half-maximal effect
How it was run: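 Wild-type cells were seeded at 1,500 per well and settled 5 hr at 37 C, 5% CO2, then exposed to DMSO-dissolved compounds for 17 hr. Caspase-Glo 3/7 reagent was added, and luminescence was read after 30min at room temperature.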

[3] = Caspase-3/7 induction in HepG2 cells by small molecules, qHTS cell viability counter screen (AID 1346981); note: nearly all actives have a fitted effect of over 30% in size; note: potency is the fitted concentration of half-maximal effect
How it was run: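 Cell viability is measured as a cytotoxicity counter screen alongside the Caspase-Glo 3/7 readout in identical wells. Wild-type HepG2 cells are treated with test compounds for 16 hr at 37 C before CellTiter-Fluor addition and a 1-hr incubation.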

[4] = biological target: Nuclear receptor subfamily 1 group I member 2 (Homo sapiens) (UniProt O75469); experiment: Human pregnane X receptor (PXR) small molecule agonists, qHTS assay (AID 1346982); note: nearly all actives have a fitted effect of over 35% in size; note: potency is the fitted concentration of half-maximal effect
Sequence of Nuclear receptor subfamily 1 group I member 2 (Homo sapiens) (O75469 whole entry, looked up): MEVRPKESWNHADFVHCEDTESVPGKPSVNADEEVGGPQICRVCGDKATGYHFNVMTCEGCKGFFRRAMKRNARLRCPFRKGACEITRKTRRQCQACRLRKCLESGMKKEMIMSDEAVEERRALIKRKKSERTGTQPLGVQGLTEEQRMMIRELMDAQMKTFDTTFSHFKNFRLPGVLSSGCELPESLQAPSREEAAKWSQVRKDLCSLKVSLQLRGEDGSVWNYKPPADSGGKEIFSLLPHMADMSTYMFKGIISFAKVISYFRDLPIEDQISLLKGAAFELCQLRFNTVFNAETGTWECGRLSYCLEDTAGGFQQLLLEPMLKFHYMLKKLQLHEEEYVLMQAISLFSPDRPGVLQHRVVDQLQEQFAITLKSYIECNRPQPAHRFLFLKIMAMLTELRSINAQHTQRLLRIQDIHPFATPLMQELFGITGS
How it was run: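 Cells: HepG2 stably carrying PXR-Luc. Medium held 5% charcoal-stripped FBS. Compounds in DMSO added after 5 hr plating, incubated 24 hr, then luminescence quantified with ONE-Glo.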

[5] = biological target: Cytochrome P450 2C19 (Homo sapiens) (UniProt P33261); experiment: Cytochrome P450 Family 2 Subfamily C Member 19 (CYP2C19) small molecule antagonists: luciferase reporter qHTS assay (AID 1671197); note: nearly all actives have a fitted effect of over 65% in size; note: potency is the fitted concentration of half-maximal effect
Sequence of Cytochrome P450 2C19 (Homo sapiens) (P33261 whole entry, looked up): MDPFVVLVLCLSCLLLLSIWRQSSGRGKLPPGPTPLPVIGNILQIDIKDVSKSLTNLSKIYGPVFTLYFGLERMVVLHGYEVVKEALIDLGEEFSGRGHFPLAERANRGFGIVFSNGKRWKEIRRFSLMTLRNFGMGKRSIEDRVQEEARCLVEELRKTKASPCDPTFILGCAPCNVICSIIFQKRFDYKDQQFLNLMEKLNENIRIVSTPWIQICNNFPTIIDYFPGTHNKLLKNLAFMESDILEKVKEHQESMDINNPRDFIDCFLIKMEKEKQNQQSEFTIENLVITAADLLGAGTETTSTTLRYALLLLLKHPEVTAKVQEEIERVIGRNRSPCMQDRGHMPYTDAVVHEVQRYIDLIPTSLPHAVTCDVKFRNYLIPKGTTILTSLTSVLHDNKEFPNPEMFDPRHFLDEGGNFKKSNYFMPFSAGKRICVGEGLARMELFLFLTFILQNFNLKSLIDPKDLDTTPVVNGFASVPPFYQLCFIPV
How it was run: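 CYP2C19 P450-Glo, 1536-well qHTS. Cpd + enzyme/proluciferin substrate 10 min RT; + NADPH regen, 37C 1 h; stop with luciferin detection reagent, 20 min RT, luminescence (RLU). Pos ctrl ketoconazole.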

[6] = biological target: Cytochrome P450 2C9 (Homo sapiens) (UniProt P11712); experiment: Cytochrome P450 Family 2 Subfamily C Member 9 (CYP2C9) small molecule antagonists: luciferase reporter qHTS assay (AID 1671198); note: nearly all actives have a fitted effect of over 50% in size; note: potency is the fitted concentration of half-maximal effect
Sequence of Cytochrome P450 2C9 (Homo sapiens) (P11712 whole entry, looked up): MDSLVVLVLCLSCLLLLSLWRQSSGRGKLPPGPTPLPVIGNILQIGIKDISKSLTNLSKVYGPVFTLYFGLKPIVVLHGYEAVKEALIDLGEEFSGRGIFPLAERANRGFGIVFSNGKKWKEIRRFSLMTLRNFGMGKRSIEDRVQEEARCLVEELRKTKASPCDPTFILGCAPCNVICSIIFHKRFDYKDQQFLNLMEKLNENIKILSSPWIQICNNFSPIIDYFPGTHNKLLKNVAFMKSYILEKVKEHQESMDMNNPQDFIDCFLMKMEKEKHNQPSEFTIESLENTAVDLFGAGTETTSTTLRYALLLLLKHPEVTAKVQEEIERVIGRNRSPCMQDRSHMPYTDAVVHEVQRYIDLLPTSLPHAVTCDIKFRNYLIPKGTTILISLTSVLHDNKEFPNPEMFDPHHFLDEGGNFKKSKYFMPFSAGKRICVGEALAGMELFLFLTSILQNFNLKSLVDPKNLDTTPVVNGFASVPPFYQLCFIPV
How it was run: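 CYP2C9 activity was measured with a P450-Glo proluciferin substrate. Enzyme–substrate mix was held with compound for 10 min at room temperature, then NADPH regeneration solution was added for 1 h at 37C. Luciferin product was read as luminescence.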

[7] = biological target: Cytochrome P450 1A2 (Homo sapiens) (UniProt P05177); experiment: Cytochrome P450 Family 1 Subfamily A Member 2 (CYP1A2) small molecule antagonists: luciferase reporter qHTS assay (AID 1671199); note: nearly all actives have a fitted effect of over 50% in size; note: potency is the fitted concentration of half-maximal effect
Sequence of Cytochrome P450 1A2 (Homo sapiens) (P05177 whole entry, looked up): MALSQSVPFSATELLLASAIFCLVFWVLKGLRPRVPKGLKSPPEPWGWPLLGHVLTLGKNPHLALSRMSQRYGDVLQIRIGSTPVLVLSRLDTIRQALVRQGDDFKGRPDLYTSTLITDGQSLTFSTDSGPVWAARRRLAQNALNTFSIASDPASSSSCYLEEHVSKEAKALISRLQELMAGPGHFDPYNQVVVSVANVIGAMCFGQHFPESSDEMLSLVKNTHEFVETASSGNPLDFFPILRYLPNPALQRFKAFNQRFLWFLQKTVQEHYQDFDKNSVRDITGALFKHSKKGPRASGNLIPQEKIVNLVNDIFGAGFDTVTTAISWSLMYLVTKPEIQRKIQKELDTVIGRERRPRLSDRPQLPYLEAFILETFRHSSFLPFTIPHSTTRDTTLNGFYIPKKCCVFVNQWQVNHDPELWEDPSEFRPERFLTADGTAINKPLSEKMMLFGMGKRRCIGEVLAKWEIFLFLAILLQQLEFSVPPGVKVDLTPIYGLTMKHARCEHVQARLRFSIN
How it was run: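 Compounds were incubated with CYP1A2 and a luminogenic proluciferin substrate for 10 min at room temperature before the reaction was started with NADPH regeneration solution. After 1 h, detection reagent was added and light output, proportional to CYP activity, was recorded.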

[8] = biological target: Voltage-gated inwardly rectifying potassium channel KCNH2 (Homo sapiens) (UniProt Q12809); experiment: Human Ether-a-go-go-Related Gene (hERG) channel small molecule antagonists: fluorescence cell-based qHTS assay (AID 1671200); note: nearly all actives have a fitted effect of over 50% in size; note: potency is the fitted concentration of half-maximal effect
Sequence of Voltage-gated inwardly rectifying potassium channel KCNH2 (Homo sapiens) (Q12809 whole entry, looked up): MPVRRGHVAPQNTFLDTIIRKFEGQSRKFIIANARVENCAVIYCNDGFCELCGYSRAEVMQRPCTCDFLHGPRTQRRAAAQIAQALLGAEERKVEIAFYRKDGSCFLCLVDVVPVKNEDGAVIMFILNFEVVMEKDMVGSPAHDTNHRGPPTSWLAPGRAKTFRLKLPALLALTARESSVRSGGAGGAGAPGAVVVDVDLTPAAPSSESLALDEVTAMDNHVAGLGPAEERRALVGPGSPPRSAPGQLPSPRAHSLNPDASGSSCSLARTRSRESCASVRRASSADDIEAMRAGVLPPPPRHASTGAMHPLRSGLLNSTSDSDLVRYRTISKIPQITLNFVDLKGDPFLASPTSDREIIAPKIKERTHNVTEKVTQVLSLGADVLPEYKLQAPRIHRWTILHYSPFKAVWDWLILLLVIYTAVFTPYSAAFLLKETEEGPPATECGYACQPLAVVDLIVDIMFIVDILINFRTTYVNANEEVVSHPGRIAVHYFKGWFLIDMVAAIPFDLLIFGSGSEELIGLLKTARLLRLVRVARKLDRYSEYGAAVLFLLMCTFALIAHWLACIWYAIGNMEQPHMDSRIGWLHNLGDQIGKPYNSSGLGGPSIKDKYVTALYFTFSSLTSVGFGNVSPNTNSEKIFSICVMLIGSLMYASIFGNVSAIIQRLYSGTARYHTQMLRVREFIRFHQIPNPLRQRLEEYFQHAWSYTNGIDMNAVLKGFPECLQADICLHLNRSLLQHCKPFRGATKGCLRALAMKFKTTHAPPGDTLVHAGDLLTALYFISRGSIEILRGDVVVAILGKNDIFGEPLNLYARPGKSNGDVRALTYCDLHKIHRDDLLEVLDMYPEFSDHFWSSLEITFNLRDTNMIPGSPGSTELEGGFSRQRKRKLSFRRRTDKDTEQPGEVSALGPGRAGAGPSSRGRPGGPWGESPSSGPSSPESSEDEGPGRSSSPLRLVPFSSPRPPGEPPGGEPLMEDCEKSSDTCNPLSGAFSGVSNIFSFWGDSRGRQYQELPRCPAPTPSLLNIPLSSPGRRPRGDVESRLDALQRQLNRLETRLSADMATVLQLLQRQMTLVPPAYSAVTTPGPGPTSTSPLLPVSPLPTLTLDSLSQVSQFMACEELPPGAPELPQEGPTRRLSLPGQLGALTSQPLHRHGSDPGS
How it was run: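 Thallium flux as potassium surrogate: FluxOR II dye loaded 1 h at room temperature into hERG-expressing U2OS cells, then stimulus buffer added after 10 min. Kinetic 480 nm excitation/540 nm emission read, 2 min.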

[9] = biological target: Cytochrome P450 3A4 (Homo sapiens) (UniProt P08684); experiment: Cytochrome P450 Family 3 Subfamily A Member 4 (CYP3A4) small molecule antagonists: luciferase reporter qHTS assay (AID 1671201); note: nearly all actives have a fitted effect of over 50% in size; note: potency is the fitted concentration of half-maximal effect
Sequence of Cytochrome P450 3A4 (Homo sapiens) (P08684 whole entry, looked up): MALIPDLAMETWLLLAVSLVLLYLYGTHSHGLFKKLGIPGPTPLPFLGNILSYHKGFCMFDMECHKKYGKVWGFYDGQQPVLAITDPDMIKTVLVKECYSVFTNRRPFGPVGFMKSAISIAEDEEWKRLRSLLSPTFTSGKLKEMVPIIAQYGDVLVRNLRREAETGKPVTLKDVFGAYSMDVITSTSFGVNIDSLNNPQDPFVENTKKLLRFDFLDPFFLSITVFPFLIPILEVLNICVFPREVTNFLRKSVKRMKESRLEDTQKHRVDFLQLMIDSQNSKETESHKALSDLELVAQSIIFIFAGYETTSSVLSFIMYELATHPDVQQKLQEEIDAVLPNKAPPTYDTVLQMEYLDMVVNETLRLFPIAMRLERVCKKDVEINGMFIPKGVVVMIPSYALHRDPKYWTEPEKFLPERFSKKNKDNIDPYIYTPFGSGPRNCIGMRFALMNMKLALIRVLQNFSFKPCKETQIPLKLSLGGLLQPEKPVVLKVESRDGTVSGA
How it was run: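 Recombinant human CYP3A4 converts a proluciferin substrate to luciferin over 1 h at room temperature after NADPH regeneration solution is added (compound preincubated 10 min); detection reagent stops reaction, luminescence read 20 min later as relative units.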

[10] = biological target: Cytochrome P450 2D6 (Homo sapiens) (UniProt P10635); experiment: Cytochrome P450 Family 2 Subfamily D Member 6 (CYP2D6) small molecule antagonists: luciferase reporter qHTS assay (AID 1671196); note: nearly all actives have a fitted effect of over 50% in size; note: potency is the fitted concentration of half-maximal effect
Sequence of Cytochrome P450 2D6 (Homo sapiens) (P10635 whole entry, looked up): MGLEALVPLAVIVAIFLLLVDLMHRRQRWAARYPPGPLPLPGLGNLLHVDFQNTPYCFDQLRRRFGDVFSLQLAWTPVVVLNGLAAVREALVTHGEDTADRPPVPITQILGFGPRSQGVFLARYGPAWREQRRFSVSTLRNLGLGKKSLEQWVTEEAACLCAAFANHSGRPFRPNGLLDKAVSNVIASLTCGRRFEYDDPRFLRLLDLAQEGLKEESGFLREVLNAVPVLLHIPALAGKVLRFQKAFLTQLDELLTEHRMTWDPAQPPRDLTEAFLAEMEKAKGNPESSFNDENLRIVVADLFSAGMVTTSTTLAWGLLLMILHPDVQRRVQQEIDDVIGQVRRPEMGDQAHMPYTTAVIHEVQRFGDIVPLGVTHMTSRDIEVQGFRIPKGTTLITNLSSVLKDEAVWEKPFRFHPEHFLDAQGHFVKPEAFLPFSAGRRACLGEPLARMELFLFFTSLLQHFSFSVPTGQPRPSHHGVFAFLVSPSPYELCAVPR
How it was run: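 Enzyme and proluciferin substrate were first combined with test chemical for 10 min at room temperature. Adding NADPH regeneration solution started a 1 h reaction, stopped with luciferin detection reagent and read by luminescence 20 min later.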

[11] = biological target: Nuclear receptor subfamily 1 group I member 2 (Rattus norvegicus) (UniProt Q9R1A7); experiment: Rat pregnane X receptor (rPXR) activation by small molecules, qHTS assay (AID 1346983); details: rPXR luciferase reporter cells, One-Glo luminescence, 24 h; stronger effect = higher value; note: nearly all actives have a fitted effect of over 20% in size
Sequence of Nuclear receptor subfamily 1 group I member 2 (Rattus norvegicus) (Q9R1A7 whole entry, looked up): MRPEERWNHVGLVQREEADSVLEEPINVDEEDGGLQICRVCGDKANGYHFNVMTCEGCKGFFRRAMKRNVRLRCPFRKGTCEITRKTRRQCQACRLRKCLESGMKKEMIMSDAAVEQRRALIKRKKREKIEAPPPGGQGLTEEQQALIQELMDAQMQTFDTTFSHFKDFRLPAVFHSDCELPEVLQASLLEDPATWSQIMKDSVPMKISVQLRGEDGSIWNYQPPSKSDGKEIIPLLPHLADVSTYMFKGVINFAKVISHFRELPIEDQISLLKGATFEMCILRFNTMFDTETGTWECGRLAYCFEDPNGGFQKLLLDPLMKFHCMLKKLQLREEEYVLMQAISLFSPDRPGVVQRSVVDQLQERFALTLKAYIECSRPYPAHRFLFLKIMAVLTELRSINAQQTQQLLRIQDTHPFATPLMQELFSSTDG
How it was run: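 Cell-based rPXR luciferase reporter assay, 2,000 cells per well, rested 5hr at 37 C before compound addition in DMSO, then 24 hr at 37 C. One-Glo reagent was added and luminescence read after 30 min at room temperature.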

[12] = biological target: Nuclear receptor subfamily 1 group I member 2 (Homo sapiens) (UniProt O75469); experiment: CYP3A4 induction through human pregnane X receptor (PXR) by small molecules, qHTS assay (AID 1346984); note: nearly all actives have a fitted effect of over 40% in size
How it was run: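 Quantitative HTS in DPX-2 cells, i.e. HepG2 transfected with PXR response element and CYP3A4-promoter luciferase. Compounds in DMSO incubated 24hr at 37C; then P450-Glo CYP3A4 substrate, 3uM final, 3hr; One-Glo luminescence.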

[13] = biological target: Nuclear receptor subfamily 1 group I member 2 (Homo sapiens) (UniProt O75469); experiment: Human pregnane X receptor (PXR) activation by small molecules, qHTS assay (AID 1346985); note: nearly all actives have a fitted effect of over 40% in size
How it was run: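 DPX-2 cells (HepG2 co-transfected with a PXR response element and a CYP3A4-promoter luciferase construct) were seeded at 2,000 per well, rested 5 hr at 37C, then exposed to DMSO-dissolved compounds for 24 hr. Activation was read as luciferase luminescence.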

Row | SMILES | Potency [1] | Potency [2] | Potency [3] | Potency [4] | Potency [5] | Potency [6] | Potency [7] | Potency [8] | Potency [9] | Potency [10] | max activation [11] | Potency [12] | Potency [13]
1 | CC(=O)Nc1ccc(C(=O)CCl)cc1 | 54.8 µM (active) and 17.2 µM (active) | inactive | inactive | 21.8 µM (active) and 24.3 µM (active) | inactive and 79.6 µM (active) | 63.3 µM (active) | 31.7 µM (active) | inactive | inactive | – | – | – | –
2 | CC(C)(C)c1ccccc1 | inactive | inactive | inactive | inactive | inactive | – | 20 µM (active) | inactive | inactive | inactive | – | – | –
3 | C=CC(=O)OCCCCCCCC | inactive | inactive | inactive | inactive | inactive | – | – | inactive | inactive | inactive | – | – | –
4 | NC12CC3CC(CC(C3)C1)C2 | inactive | inactive | inactive | – | – | – | – | inactive | – | – | – | – | –
5 | [Cl][In]([Cl])[Cl] | inactive | inactive | – | inactive | inactive and 35.6 µM (active) | – | 37.7 µM (active) | inactive | inactive | inactive | -5.91% (inactive) | inactive | inactive
6 | O=C(O)CCc1ccccc1 | inactive | inactive | – | inactive | inactive | inactive | inactive | inactive | inactive | inactive | – | – | –
7 | O=C(O)Cn1cnnn1 | inactive | inactive | – | inactive | inactive | inactive | inactive | inactive | inactive | inactive | – | – | –
8 | COC(=O)[C@H]1[C@H]2C[C@@H]3c4[nH]c5cc(OC)ccc5c4CCN3C[C@H]2C[C@@H](OC(=O)c2cc(OC)c(OC)c(OC)c2)[C@@H]1OC | 30.6 µM (active) and 39.7 µM (active) and inactive | inactive | 44.5 µM (active) and inactive | – | 41.1 µM (active) and inactive | – | 32.6 µM (active) and inactive | 3.46 µM (active) and 6.34 µM (active) and 10.7 µM (active) | – | 28.2 µM (active) and 9.19 µM (active) | – | – | –
9 | Cc1cc(OCCOCC[N+](C)(C)Cc2ccccc2)ccc1C(C)(C)CC(C)(C)C | 43 µM (active) | inactive | – | inactive | 39.7 µM (active) | 62.9 µM (active) | inactive | 688 nM (active) and 756 nM (active) | inactive | 17.7 µM (active) and 13.8 µM (active) | – | – | –
10 | C=C(C)C(=O)O | inactive | inactive | – | inactive | inactive | inactive | inactive | inactive | inactive | inactive | – | – | –
11 | Cc1cccc2n[nH]nc12 | inactive | inactive | inactive | – | inactive | – | – | inactive | inactive | inactive | – | – | –
12 | CC1=C(C=O)C(C)(C)CC=C1 | inactive | inactive | inactive | inactive | – | inactive | inactive | inactive | – | inactive | – | – | –
13 | C=CS(=O)(=O)O | inactive | inactive | inactive | inactive | inactive | – | inactive | inactive | – | – | – | – | –
14 | CCCCCCCCCCCCc1ccccc1O | 53.8 µM (active) and 54.5 µM (active) | 60.3 µM (active) and 68.6 µM (active) | – | 6.03 µM (active) | 1.57 µM (active) and 3.17 µM (active) | 7.01 µM (active) and 11.2 µM (active) | 35.1 µM (active) and 31.7 µM (active) | inactive | 31.3 µM (active) and 63.3 µM (active) | inactive | – | – | –
15 | CCOC(=O)C(C)C(C)=O (centres undefined) | inactive | inactive | – | inactive | inactive | inactive | 35.8 µM (active) | inactive | inactive | inactive | – | – | –
